# Measurements as given in PubChem BioAssay (NCI).
# Where “and” joins values, the source holds several entries; their conditions need not be identical. Equal values may be shown once. The panel holds about 83,000 compounds, 20% with a hit somewhere; the sample as a whole holds those more often.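 Growth was measured after 48 h exposure to one concentration of compound in 96-well plates. Values under 10 count as active.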 A number with no mark means an inactive call. Calls of active or inactive are those of the source.
# Legend:
# Assay in all cases: NCI-60 one-dose screen, 48 h (100 = growth as untreated, 0 = no growth, -100 = all killed)
# SR leukemia = conditions: 10 µM unless noted
# RPMI-8226 leukemia = conditions: 10 µM unless noted
# OVCAR-8 ovarian = conditions: 10 µM unless noted
# OVCAR-5 ovarian = conditions: 10 µM unless noted
# SK-OV-3 ovarian = conditions: 10 µM unless noted
# IGROV1 ovarian = conditions: 10 µM unless noted
# HS 578T breast = conditions: 10 µM unless noted
# NCI/ADR-RES ovarian = conditions: 10 µM unless noted
# T-47D breast = conditions: 10 µM unless noted
# BT-549 breast = conditions: 10 µM unless noted
# MDA-MB-435 melanoma = conditions: 10 µM unless noted
# SW-620 colon = conditions: 10 µM unless noted
# MCF7 breast = test system: MCF7 breast
# HCT-116 colon = conditions: 10 µM unless noted
# HCC-2998 colon = conditions: 10 µM unless noted
# KM12 colon = conditions: 10 µM unless noted
# OVCAR-4 ovarian = conditions: 10 µM unless noted
# OVCAR-3 ovarian = conditions: 10 µM unless noted
Compound,growth (SR leukemia),growth (RPMI-8226 leukemia),growth (OVCAR-8 ovarian) [%],growth (OVCAR-5 ovarian),growth (SK-OV-3 ovarian),growth (IGROV1 ovarian),growth (HS 578T breast),growth (NCI/ADR-RES ovarian),growth (T-47D breast),growth (BT-549 breast),growth (MDA-MB-435 melanoma),growth (SW-620 colon),growth (MCF7 breast; 10 µM unless noted),growth (HCT-116 colon),growth (HCC-2998 colon),growth (KM12 colon),growth (OVCAR-4 ovarian),growth (OVCAR-3 ovarian),growth (MCF7 breast; 10 µM) [%],growth (MCF7 breast; 100 µM)
O=C(CSc1nnc(Cc2ccccc2Nc2c(Cl)cccc2Cl)n1-c1ccccc1)N1N=C(c2ccc3ccccc3c2)CC1c1ccc(Cl)cc1 (stereo unspecified),97.2%,95.6%,107,99.8%,93.8%,89.5%,111%,101%,71.5%,103%,98.8%,108%,95%,86.4%,93.7%,108%,–,–,–,–
C/C(=N\Nc1ccc([N+](=O)[O-])cn1)c1ccc(N)cc1,21.8%,–,109,98.2%,115%,93.5%,109%,115%,103%,100%,96.5%,112%,85%,97.8%,102%,95.5%,100%,101%,–,–
CS(=O)(=O)c1ccc(C(=O)Nc2ccc(Cl)c(-c3ccccn3)c2)c(Cl)c1,9.7% (active),–,23.3,33.6%,19.2%,25.2%,51.1%,11.1%,16.6%,11.8%,14.1%,20.8%,20.4%,11.7%,5.78% (active),13.7%,26.8%,-11.1% (active),–,–
O=C(Nc1cccc(-n2ccc3c(NC(=O)c4ccccc4)nccc32)c1)c1ccc(N2CCOCC2)c(C(F)(F)F)c1,2.76% (active),–,16.3,41.1%,-6.21% (active),8.99% (active),55.5%,14.3%,7.57% (active),25.2%,5.17% (active),26.9%,14%,12.5%,8.77% (active),–,51.7%,26.9%,–,–
CCN1C(=O)N(CC)C2C1NN=c1s/c(=C\c3ccco3)c(=O)n12 (stereo unspecified),17%,–,27.8,36.7%,31.6%,36.9%,29.6%,9.31% (active),27.8%,53.9%,-56.9% (active),20.2%,12.1%,23.5%,23%,15.9%,63.3%,-12% (active),–,–
CC(C)(C)OC[C@@H]1N=C(c2ccc(Br)cc2)Nc2nc3ccccn3c2C1=O,35.4%,67.5%,79.5,105%,64.3%,40.7%,65.2%,39.7%,61.9%,72.5%,-13.8% (active),40.3%,27.8%,43.7%,90.9%,49%,–,–,–,–
Cc1cc(O)c2cc3c(O)c(O)ccc3cc2c1,101%,115%,–,81.5%,109%,98.1%,110%,109%,–,109%,123%,114%,–,102%,114%,108%,–,133%,139,4.83% (active) and -31.7% (active)
CCN(CC)CCCCCCCCNc1c2ccc(Cl)cc2nc2ccc(OC)cc12,-63.6% (active),-43.8% (active),–,-24% (active),-29.1% (active),-9.45% (active),–,-29.8% (active),-37.9% (active),-82.6% (active),-81.9% (active),-31.9% (active),-75.1% (active),-63.8% (active),-89.1% (active),-49.5% (active),-49.8% (active),-38.3% (active),–,–
CN1C(=O)C(C(=O)/C=C/c2ccccc2C(=O)O)C(=O)N(C)C1=O,98.1%,–,102,104%,88.8%,119%,98.5%,114%,89.2%,90.4%,101%,109%,112%,97.3%,116%,104%,109%,110%,–,–
CN1C(=O)N(C)C2C1NN=c1s/c(=C\c3ccc(C(F)(F)F)cc3)c(=O)n12 (stereo unspecified),16.8%,–,29.1,49.3%,32.1%,46.4%,18.5%,15.4%,24.6%,50.4%,-52.1% (active),19.1%,12%,26.9%,54.9%,16.3%,63.8%,3.49% (active),–,–
Cc1c(C(N)=O)sc2ncn(CC(=O)NN=C3CCCCC3)c(=O)c12,82.9%,–,110,104%,110%,135%,108%,100%,103%,99.4%,99%,97.4%,109%,95.1%,106%,115%,110%,107%,–,–
Cc1cccc(N=NC(=S)NNc2cccc(C)c2)c1,107%,–,108,111%,105%,92.4%,116%,113%,97.6%,134%,112%,107%,92.8%,109%,104%,124%,101%,139%,–,–
COC(=O)[C@H](Cc1cn(C)cn1)NC(=O)[C@H](CC(C)C)NC(=O)Nc1cc(C(F)(F)F)cc(C(F)(F)F)c1,-46.5% [100 µM] (active),-53.4% [100 µM] (active),–,-98.6% [100 µM] (active),-100% [100 µM] (active),-89.2% [100 µM] (active),-17.3% [100 µM] (active),-67.3% [100 µM] (active),-64.9% [100 µM] (active),-95.6% [100 µM] (active),-97.1% [100 µM] (active),-43.6% [100 µM] (active),-86.5% [100 µM] (active),-98% [100 µM] (active),-90.3% [100 µM] (active),-95.4% [100 µM] (active),–,-98.8% [100 µM] (active),–,–
O=C1CCCN1C1CCN2CCCc3cccc1c32 (stereo unspecified),83.5%,–,103,99.9%,110%,98.5%,112%,108%,94.1%,134%,108%,108%,96.9%,101%,105%,109%,105%,121%,–,–
O=[N+]([O-])c1ccc(N=Nc2c(NNc3ccc([N+](=O)[O-])cn3)cc(S(=O)(=O)O)c3ccccc23)nc1,47.2%,90%,67.5,91.4%,78%,84.9%,–,79.5%,–,81.7%,90%,83.1%,85.9%,69.6%,87.1%,87.6%,–,-5.33% (active),–,–
CCCCCc1c(C)[nH]c(/C=C2\N=C(c3ccc[nH]3)C=C2Oc2ccc(OC)cc2)c1C,-9.14% [100 µM] (active),-37.7% [100 µM] (active),–,-65.3% [100 µM] (active),-63.2% [100 µM] (active),-70.6% [100 µM] (active),0.631% [100 µM] (active),-78% [100 µM] (active),-48.5% [100 µM] (active),-91.5% [100 µM] (active),-82.2% [100 µM] (active),-56.5% [100 µM] (active),-100% [100 µM] (active),-99.4% [100 µM] (active),-58.2% [100 µM] (active),-90.9% [100 µM] (active),-99.7% [100 µM] (active),-95% [100 µM] (active),–,–
Cc1cc(N)cc(C)c1-c1c(Br)cc(N)cc1Br,9.99% (active),–,31,45.9%,6.33% (active),21%,34.1%,-1.83% (active),36.3%,35.8%,-44.3% (active),34.5%,27.1%,23.3%,42.3%,23.8%,61.9%,1.61% (active),–,–
